HP1b chromo inh = HP1-beta chromodomain-methylated histone interaction inhibition; AlphaScreen HP1-beta / biotin-H3K9me3 peptide binding; Potency, µM (series often up to 114 µM), hits mostly inhibitors; hit rate 0.56% among 390,000; AID 540317; further: nearly all actives have a fitted effect of over 70% in size
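AlphaScreen: HP1-beta (50 nM) preformed 30 min with biotin-H3(1-18)K9me3 peptide (50 nM) in PBS pH 7.4, 0.01% Tween-20. Compound added for 30 min at RT, then streptavidin donor/nickel chelate acceptor beads (10 ug/mL) for 30 min.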
Sfp inh = inhibitors of Bacillus subtilis Sfp phosphopantetheinyl transferase; Q9F4F7; Biochemical Sfp PPTase activity, qHTS; Potency, µM, most hits filed as inhibitors; hit rate 3.5% among 310,000;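 further: the enzyme is Sfp with the accession as filed and its product quenches rhodamine fluorescence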
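Reaction rates are the 30-min fluorescence difference (ex 525, em 598 nm) in wells containing 15 nM Sfp, 5 uM rhodamine-CoA and 12.5 uM BHQ-2-YbbR at pH 7.6 with 10 mM MgCl2.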
G9a inh = G9a (human) methyltransferase inhibition. Q96KQ7. G9a H3K9 monomethylation, AlphaScreen, 2 h. Potency, µM (titrated, usually from 102 µM), hits mostly inhibitors. hit rate 8.8% among 350,000. AID 504332; further: nearly all actives have a fitted effect of over 75% in size
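Signal arises when biotinylated H3K9 peptide, once monomethylated, bridges streptavidin donor and antibody-captured acceptor beads. Enzyme at 20 nM was preincubated 15 min with test compounds; peptide 500 nM and SAM 20 uM then reacted for 2 h.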
BAZ2B block = BAZ2B (human) inhibition; Q9UIF8; AlphaScreen BAZ2B-H3K14Ac peptide displacement; Potency, µM (highest dose often 114 µM), most hits filed as inhibitors; hit rate 4.4% among 360,000; AID 504333; further: nearly all actives have a fitted effect of over 60% in size
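Protein-peptide AlphaScreen: BAZ2B 50 nM, b-H3K14Ac 50 nM, 1x PBS pH 7.4 + 0.01% Tween-20. Preincubation 30 min RT; cpd 30 min RT (top 110 uM); beads 20 min RT, light-protected.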
PLK1 PBD inh = blocks phosphopeptide binding to human PLK1 polo-box domain; P53350; Plk1 PBD binding of FITC phosphopeptide, fluorescence polarization; Potency, µM, hits mostly inhibitors; hit rate 2.8% among 360,000; AID 720504; further: series mostly up to about 57 µM; nearly all actives have a fitted effect of over 65% in size
Target sequence (P53350 whole entry, looked up, the tested form may be a part): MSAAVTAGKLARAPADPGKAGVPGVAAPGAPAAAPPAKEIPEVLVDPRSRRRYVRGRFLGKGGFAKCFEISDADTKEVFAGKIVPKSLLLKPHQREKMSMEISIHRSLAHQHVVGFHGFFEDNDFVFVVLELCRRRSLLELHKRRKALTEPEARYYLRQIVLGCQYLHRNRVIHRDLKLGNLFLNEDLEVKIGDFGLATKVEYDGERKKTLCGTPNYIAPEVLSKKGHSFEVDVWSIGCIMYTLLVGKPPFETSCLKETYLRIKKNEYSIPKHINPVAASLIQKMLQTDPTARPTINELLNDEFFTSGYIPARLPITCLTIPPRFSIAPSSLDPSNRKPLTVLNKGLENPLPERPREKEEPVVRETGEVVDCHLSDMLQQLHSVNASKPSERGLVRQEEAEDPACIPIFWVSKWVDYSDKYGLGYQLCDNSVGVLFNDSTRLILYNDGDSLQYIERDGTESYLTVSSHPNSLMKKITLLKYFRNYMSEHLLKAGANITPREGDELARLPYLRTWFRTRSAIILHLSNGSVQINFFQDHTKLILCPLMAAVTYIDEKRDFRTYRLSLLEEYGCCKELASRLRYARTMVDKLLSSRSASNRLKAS
JMJD2A Tudor inh = JMJD2A Tudor domain (human) inhibition | hit rate 4.4% among 390,000 | O75164 | AlphaScreen JMJD2A-Tudor / H3K4me3 peptide binding | Potency, µM (series often up to 114 µM), actives largely listed as inhibitors; further: nearly all actives have a fitted effect of over 50% in size
Hits are given with their value; . = inactive; ? = inconclusive; / = no result given; [ ] = another dose, or the depositor's remark. Only some compounds are listed: those with a hit (about 12% of all), similar ones and a draw of the others. The call rests on the fitted dose curve; in most records, active means well fitted curve in the direction sought with a large enough effect; inconclusive means small, poorly fitted or top-dose-only effect, or another doubt; inactive means no such curve, though single readings can be large; an effect the other way counts as inactive or inconclusive.

SMILES	HP1b chromo inh	Sfp inh	G9a inh	BAZ2B block	PLK1 PBD inh	JMJD2A Tudor inh
Cc1ccc(-c2cc(C(=O)N/N=C/C=C/c3ccccc3)n[nH]2)s1	.	.	.	.	6.7µM	.
CCOc1c(Cl)cc(Cl)cc1CNCCNCCO	.	.	50µM	.	.	?
Cc1nc2c(Cl)cccc2[nH]1	.	.	56µM	.	.	.
CC(C(=O)N1CCN(C=O)CC1)N1C(=O)c2ccccc2C1=O (centres undefined)	.	.	.	.	19µM	.[11.4 µM]
Cc1onc(-c2ccc(Br)cc2)c1C(=O)Nc1ccc(Br)cc1F	.	/	.	.	/	.
CCOc1ccccc1C(=O)Nc1ccc(S(=O)(=O)Nc2ncccn2)cc1	.	/	.	.	/	.
Cc1nn(-c2ccccc2)c(C)c1/C=N/N1CCN(Cc2ccccc2)CC1	/	.	16.8µM	/	/	/
Cc1ccc(S(=O)(=O)CC(=O)Nc2nnc(C(C)(C)C)s2)cc1	.	?	22µM	.	?	?
O=C(CNC(=O)C1CCCCC1)NNC(=O)c1ccccc1Br	.	.	.[12.7 µM]	.	.	.
COc1ccc(NC(=O)C(=O)Nc2cccc3cccnc23)c(OC)c1	.	.	.[0.501 µM]	.	.	.
O=C(O)C1CCCCC1C(=O)NCCCn1ccnc1 (centres undefined)	.	.	?	79µM	.	.
O=C(ONc1ccc(N=NC(=O)c2ccccc2O)cc1)c1ccccc1	.	.	?	10µM	?	?
CCc1cc(-c2nnn(CCC3COCCO3)c2C(C)(C)O)ccc1-c1cn(CCc2c[nH]c3ccccc23)nn1 (centres undefined)	/	/	/	/	.	/
O=C(NC(Cc1ccccc1)C(=O)O)/C(=C\c1ccco1)NC(=O)c1ccccc1 (centres undefined)	.	35µM	?	.	.	.
NC(=S)NN=C1c2ccccc2-c2cc(Br)ccc21	?	/	/	/	.	?
CCCCN1CN(S(=O)(=O)c2cccs2)c2nc3ccccc3nc21	/	?	?	.	/	/
Cc1cccc(-n2ccnc2SCC(=O)N2CCCc3ccccc32)c1C	.	.	?	50µM	.	?
O=C(CSc1ccccn1)Nc1ccc2c(c1)C(=O)c1ccccc1C2=O	.	.	?	50µM	.	50µM
CCN(C(=S)NC(=O)CCc1ccccc1)c1ccccc1	.	.	8.91µM	.	?	?
Cc1ccccc1-c1nn2c(=O)cc(CN3CCN(C(=O)c4ccc(C(C)(C)C)cc4)CC3)nc2s1	.	/	.	.	/	.
C=CCN(c1ccccc1)S(=O)(=O)c1cccc(C(=O)NC2CCN(Cc3ccccc3)CC2)c1	.	/	50µM	.	.	.
COc1ccc(C2=CC(=O)C=CC2=O)cc1	/	3.2µM	1.3µM	10µM	/	/
Cc1c(Cl)cccc1NC(=O)CCS(=O)(=O)c1cccc2nsnc12	.	/	.	.	/	.
C/C(=N\NC(=O)c1cccs1)c1ccncc1	.	.	.	.	.	.
Cc1nnc(SCC(=O)c2c(N)n(C)c(=O)n(C)c2=O)[nH]c1=O	.	.	.	.	24µM	.[11.4 µM]
SMILES	HP1b chromo inh	Sfp inh	G9a inh	BAZ2B block	PLK1 PBD inh	JMJD2A Tudor inh
CCOC(=O)c1c(NC(=O)c2cc(CC)on2)sc(C)c1C	?	/	7.08µM	.	/	.
COc1cccc2c1OC(=O)CC2c1ccccc1C (centres undefined)	/	.	.	/	/	/
C[C@@H](CSc1ccc(Br)cc1)CN1CC[C@H](O)CCC1=O	.	/	.[2.33 µM]	.	.	.
COc1ccc2[nH]c(C(=O)O)c(CCC(=O)O)c2c1	.	.	?	.	.	.
CC1=C/C(=N\Nc2ccccc2[N+](=O)[O-])CC(C)(C)C1	7.1µM	.	3.5µM	2.8µM	.	7.9µM
CN(C(=S)NC(=O)C1CCCC1)c1ccccc1	/	/	/	/	29.9µM	/
CCn1c(CCc2ccccc2)n[nH]c1=S	.	.	.[0.501 µM]	.	.	3.55µM
COc1cc(C(=O)N2CCN(S(=O)(=O)c3cccc(F)c3)CC2)ccc1OCC(=O)N1CCOCC1	.	/	.	.	.	.
COc1ccc2nc(NC(=S)NC(=O)c3ccco3)sc2c1	.	?	.	.	.	.
COc1ccc(NC(=O)C(OC)c2ccccc2)cc1Cl (centres undefined)	.	.	.	.	.	.
O=C(NC1CCCCC1)c1c[nH]c2ccc(S(=O)(=O)Nc3ccccc3F)cc2c1=O	.	/	.	/	/	.
CCOc1ccc(NC(=O)C2(c3cccs3)CCOCC2)cc1	.	/	.	.	/	.
Cc1ccc(NC(=O)CSc2nnc(-c3ccc(Br)cc3)o2)c(C)c1	.	/	.	.	/	.
COCCSc1nnc(NS(=O)(=O)Cc2ccccc2)s1	.	.	?	.	.	.
COc1ccc(CCNS(=O)(=O)c2cccc(C(=O)O)c2)cc1OC	?	.	.	.	3.4µM	.[11.4 µM]
Cc1cc2c(c(=O)n1Cc1ccccc1)C1O[C@](CCCCN3C(=O)c4ccccc4C3=O)(Cc3cc(C#N)ccc31)O2	/	.	.[2.33 µM]	?	/	/
Cc1ccc(S(=O)(=O)c2nc(-c3cccs3)oc2N2CCC(C(N)=O)CC2)cc1	.	/	/	/	.	.
CCOC(=O)c1sc(/N=C/c2ccc(O)cc2O)cc1C	.	.	22µM	.	.	?
O=c1c2cc([N+](=O)[O-])cc([N+](=O)[O-])c2[nH]n1-c1ccccc1	35.5µM	.	28.2µM	39.8µM	.	35.5µM
CCc1ccc(CCC(=O)Nc2nccs2)o1	.	8.9µM	?	.	.	.
COCC(C)n1c(C)cc(C(=O)COC(=O)c2c(C)nn(-c3ccccc3)c2C)c1C (centres undefined)	?	.	50µM	?	.	?
O=C(C(Cc1ccccc1)n1cccc1)N1CCN(c2cccc(Cl)c2)CC1 (centres undefined)	.	.	?	.	.	.
COc1cccc(OC)c1OCCNCCO	.	.	.	.	.	.
O=C(NCCCCNCCCNC(=O)c1ccccc1)c1ccccc1	.	/	/	/	.	.
Fc1ccccc1NC(=S)Nn1cnnc1	.	17.8µM	3.98µM	.	6.7µM	50.1µM
Cc1nn(-c2ccccc2)c2nc(=O)n(-c3ccccc3)cc12	?	.	.	.	3µM	?
COc1cc2[nH]c3c(=O)n(CCN(C(C)C)C(C)C)cnc3c2cc1OC	.	.	79µM	.	.	.
COc1ccc(C2C(C(=O)c3sc(C)nc3C)=C(O)C(=O)N2CCN2CCOCC2)cc1 (centres undefined)	.	.	?	.	.	50µM
O=C1Nc2ccccc2S/C1=C/NCc1ccccc1Cl	.	56.2µM	31.6µM	?	.	50.1µM
